# Source: PubChem BioAssay (NCATS)
# Records with an inconclusive call do not appear. Values without a mark were called inactive. Activity calls are given as the source filed them. Calls come from the whole dose curve; tested in HEK293 reporter line.
# Test: qHTS for Inhibitors of the Functional Ribonucleoprotein Complex (vRNP) of Lassa (LASV) Arenavirus: LASV Primary Screen - GLuc reporter signal (AID 1347082); note: nearly all actives have a fitted effect of over 60% in size
# Details: LASV minigenome vRNP, Gaussia luciferase reporter; series mostly up to 57.5 µM; activity change, negative = inhibition: at the top concentration
# % is set by controls: 0 for no effect and ±100 for the full control effect; potency is the fitted concentration of half-maximal effect.
SMILES,"activity change, negative = inhibition",Potency
COCC1(CO)C(=O)C2CCN1CC2 (stereo not given),2.52%,–
O=S(=O)(CC1CS1)c1ccc(Oc2ccccc2)cc1 (stereo not given),7.54%,–
Clc1ccc2ncc(-c3cccc(NC4CNC4)n3)n2c1,-18.1%,–
CCCCCCCCc1ccc(O)cc1,-11.5% [at 115 µM],–
CCn1c(-c2nonc2N)nc2cnc(Oc3cccc(NC(=O)c4ccc(OCCN5CCOCC5)cc4)c3)cc21,–,15.3 µM (active)
COc1cc(Nc2ncc(F)c(Nc3ccc4c(n3)NC(=O)C(C)(C)O4)n2)cc(OC)c1OC,22.9%,–
COc1ccc(CC2NCCc3cc(OC)c(OC)cc32)cc1OC (stereo not given),-22.7%,–
COc1cc2c(cc1OC)[C@@H]1C(=O)c3ccc4c(c3O[C@@H]1CO2)C=CC(C)(C)O4,–,0.153 µM (active)
COC1=C[C@@H]2[C@@H]3Cc4ccc(OC)c(O)c4[C@]2(CCN3C)CC1=O,–,19.3 µM (active)
CC(C)C[C@H](NC(=O)CNC(=O)c1cc(Cl)ccc1Cl)B(O)O,–,7.69 µM (active)
CC(C)Oc1cccc(NC(=O)c2ccccc2C(F)(F)F)c1,-34.1% [at 115 µM],–
CCN1CCN(C(=O)Cc2ccc(Nc3ncc(F)c(Nc4ccc(C(=O)Nc5ccccc5Cl)cc4)n3)cc2)CC1,-3.53%,–
CC(=O)N(C)c1cccc(-c2ccnc3c(C(=O)c4cccs4)cnn23)c1,-2.44%,–
O=C(N[C@@H](COc1ccc2[nH]c(=O)[nH]c2c1)c1ccccc1)c1cccn(Cc2ccc(F)c(F)c2)c1=O,-8.19%,–
COC(=O)[C@]12CCC(C)(C)C[C@@H]1[C@@H]1C(=O)C=C3[C@@]4(C)C=C(C#N)C(=O)C(C)(C)[C@@H]4CC[C@@]3(C)[C@]1(C)CC2,–,4.85 µM (active)
